Our source for the growth values is PubChem BioAssay (NCI).

SMILES strings stand for the structures. This is part of a sample that, as a whole, favours compounds with a hit. Of some 83,000 tested, about 20% had one in any assay.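 Percent growth is the endpoint: 0 to 100 indicates growth inhibition (40 means 60% inhibition), 0 means no net growth, and negative values indicate cell death.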 Values without a mark were called inactive. Active and inactive are the calls of the source. The calls were made as follows: active = growth percent below 10; inactive = the rest.

The subject of the assay is UACC-257 melanoma. The assay can be described thus: NCI-60 one-dose screen, 48 h (100 = growth as untreated, 0 = no growth, -100 = all killed). The conditions noted are these: 10 µM unless noted.
As for `Clc1nnc2c3ccccc3ccn12`, the growth was 105%.

Consider `COc1ccc(-c2nn(C(=O)NCCN(C)C)cc2-c2ccncc2)cc1Cl`, for which the growth is 64.4%.

For `CCN1C(=O)N(CC)C2C1NN=c1s/c(=C\c3ccco3)c(=O)n12` (centres undefined), the growth is 63%.

As to `CC(C)N(C(=S)SSC(=S)N(C(C)C)C(C)C)C(C)C`, the growth is 93.4%.

For the compound `CC(C)=CC[C@@H]1CC2(CC=C(C)C)C(=O)C(OC3(C(=O)c4ccccc4)C(=O)C4(CC=C(C)C)C[C@@H](CC=C(C)C)C(C)(C)C(CC=C(C)C)(C4=O)C3=O)(C(=O)c3ccccc3)C(=O)C(CC=C(C)C)(C2=O)C1(C)C` (some centres undefined), the growth was -19.7% (active).

For `CCCCCCCCCCCCCCCC1=NCCN1`, the growth is 99.9%.

For `COc1cc([N+](=O)[O-])cc(OC)c1OC`, the growth is 114%.

As for `NNC(=O)CSc1nc2scc(-c3ccccc3)c2c(=O)n1-c1ccccc1`, the growth is 129%.

On to `C=CCN(CC#N)CC=C`, for which the growth was 99.5%.

As for `CCOC(=O)Cn1c(-c2nonc2NC(=O)c2ccccc2F)nc2ccccc21`, the growth is 72.1%.

For the compound `CCCCCCCOc1cccc(/C=C2\N=C3SCCCN3C2=O)c1`, the growth is 114%.

For `Cc1c2c(cc3c1[nH]c1ccccc13)C=NCC2`, the growth is 106%.

Take `COc1cc(OC)c(Cl)cc1N`: the growth was 111%.

In the case of `CS(=O)(=O)c1ccc(C(=O)Nc2ccc(Cl)c(-c3ccccn3)c2)c(Cl)c1`, the growth was 32.6%.

Take `Cc1cc([N+](=O)[O-])c(C)cc1N`: the growth was 109%.

With `COc1cnc2c(c1)C(=O)c1c-2n(CCCN2CCNCC2)c(=O)c2cc(Cl)ccc12`, the growth is 22.4%.

Take `COc1cc(/C=C2\CN(C(=O)OC(C)(C)C)C/C(=C\c3ccc(O)c(OC)c3)C2=O)ccc1O`: the growth is 73.6%.

On to `CCN1C(=O)C(C)C=C(C)C=C1C` (centres undefined), for which the growth is 107%.

Take `COCc1nc(NS(=O)(=O)c2ccc(N)cc2)nc(C)c1Br`: the growth is 104%.

Consider `O=c1c2cc(Br)cc(Br)c2nc(-c2ccc(Cl)cc2)n1/N=C\c1ccccc1F`, for which the growth is 89.9%.

Take `CCCCCCCCCCCCCC1=NC(C)(C)CN1C(C)C`: the growth was -57.5% (active).

Turning to `CCC(=O)OCc1ccc(OC)cc1`, the growth is 96.6%.

Turning to `Fc1ccc(-c2cnc3nonc3n2)c(F)c1`, the growth is 96.6%.

As to `O=S(=O)(Nc1ccc2ccccc2c1)N1CCCCC1`, the growth was 61.1%.

For the compound `CCn1c(Cc2ccccc2Nc2c(Cl)cccc2Cl)nnc1SCC(=O)Nc1cccc(OC)c1`, the growth was 97.6%.

On to `CCN(CC)CC(=O)Nc1c(C)ccc(N)c1C`, for which the growth was 105%.

As for `C=C1C[C@@]2(C)C(CC[C@]3(C)C2CC=C2C4CC(C)(C)C[C@@H](OC(=O)/C(C)=C\C)[C@]4(C(=O)O)CC[C@]23C)C(C)(C)C1=O` (some centres undefined), the growth is 17.1%.

Take `C=C1C(=O)O[C@H]2[C@H]1CC/C(COC(=O)NCc1cccc(OC)c1)=C\CC[C@@]1(C)O[C@@H]21`: the growth was 25.4%.

Turning to `CCCCOc1nc2ccccc2cc1/C=C/c1cc(/C=C/c2cc3ccccc3nc2OCCCC)n(-c2ccccc2)n1`, the growth was 96.4%.

With `CCCCc1nc(Cl)c(C2CC(c3ccc(S(N)(=O)=O)cc3)=NN2c2cc(Cl)cc(Cl)c2)[nH]1` (centres undefined), the growth is 55.4%.

Take `O=C(N/N=C\c1cc(Br)ccc1O)c1ccncc1`: the growth was 11.5%.

In the case of `CC(C)C/C=C/C=C/C(=O)N[C@@H](CC(N)=O)C(=O)N[C@@H]1C(=O)N[C@H](c2ccc(O)cc2)C(=O)N[C@H](CCCN)C(=O)N[C@H]([C@@H](C)O)C(=O)N[C@H](c2ccc(O)cc2)C(=O)N[C@H](c2ccc(O)cc2)C(=O)N[C@H]([C@H](C)O)C(=O)N[C@H](Cc2ccccc2)C(=O)N[C@H](CCCN)C(=O)N[C@H](c2ccc(O[C@H]3O[C@@H](CO)[C@@H](O)[C@@H](O)[C@H]3O[C@@H]3O[C@H](CO)[C@H](O)[C@H](O)[C@@H]3O)cc2)C(=O)N[C@H]([C@H](C)O)C(=O)N[C@H](c2ccc(O)cc2)C(=O)NCC(=O)N[C@H](CC(C)C)C(=O)N[C@H](C)C(=O)N[C@H](c2ccc(O)c(Cl)c2)C(=O)O[C@@H]1C(N)=O`, the growth was 6.54% (active).

Regarding `CN(C)c1ccc(/C=C\c2cccc[n+]2C)cc1`, the growth was 31.7%.

As to `COC(=O)CSc1ccc(Cl)cc1`, the growth is 104%.

For `S=C(S)Oc1cccc2cccnc12`, the growth is 108%.

In the case of `O=C1NN(C(=O)c2ccccc2)C(c2ccc(Cl)c(Cl)c2)=C/C1=C\c1ccccc1[N+](=O)[O-]`, the growth was 35.4% [6.75 µM].

Consider `CCOC(=O)Nc1ccc2nc(Sc3ccc(Cl)cc3)sc2c1`, for which the growth is 57.3%.

With `COc1cc(C2CC(c3cccc(Nc4ccnc5cc(Cl)ccc45)c3)=NN2C=O)cc(OC)c1OC` (centres undefined), the growth is 37.6%.

Turning to `c1cn2cc(-c3ccc4ncn(C5CCCCC5)c4c3)nc(-c3ccc4c(c3)ncn4C3CCCCC3)c2n1`, the growth was -71.5% (active).
